Data: PubChem BioAssay (NCI)
The panel holds about 83,000 compounds, 20% with a hit somewhere; the sample as a whole holds those more often.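 Activity criterion: percent growth below 10, measured after cells in 96-well plates were exposed to a single compound concentration for 48 hours.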 The source made the active and inactive calls.

Assays:
Experiment in all cases: NCI-60 one-dose screen, 48 h (100 = growth as untreated, 0 = no growth, -100 = all killed)
Conditions in all cases: 10 µM unless noted
[1] = test system: SR leukemia
[2] = test system: RPMI-8226 leukemia
[3] = test system: OVCAR-8 ovarian
[4] = test system: OVCAR-5 ovarian
[5] = test system: OVCAR-4 ovarian
[6] = test system: SK-OV-3 ovarian
[7] = test system: IGROV1 ovarian
[8] = test system: OVCAR-3 ovarian
[9] = test system: HS 578T breast
[10] = test system: NCI/ADR-RES ovarian
[11] = test system: T-47D breast
[12] = test system: BT-549 breast
[13] = test system: MDA-MB-435 melanoma
[14] = test system: SW-620 colon
[15] = test system: MCF7 breast
[16] = test system: HCT-116 colon
[17] = test system: HCC-2998 colon
[18] = test system: KM12 colon

Measured: growth

CCCCCCOc1ccc(/C=N/Nc2cc(C)nc3ccc(Br)cc23)cc1
active: [1] -32.2% | [2] -42.4% | [3] -36.1% | [4] -92.7% | [5] -88.5% | [7] -85.3% | [8] -91.6% | [9] -40.4% | [10] -67.1% | [11] -11% | [13] -87.7% | [14] -72.5% | [15] -67% | [16] -66.4% | [17] -94.5% | [18] -84.7%
inactive: [6] 101% | [12] 106%

FC(F)(F)Oc1cccc(-c2cc(NCCCCCCNc3cc(-c4cccc(OC(F)(F)F)c4)nc4ccc(N5CCCC5)cc34)c3cc(N4CCCC4)ccc3n2)c1
active: [1] -40.7% | [2] -34.3% | [3] -50.2% | [4] -29.4% | [5] -72.7% | [7] -64% | [8] -95.9% | [9] -4.44% | [11] -46.4% | [13] -87.6% | [14] -78.8% | [15] -64.7% | [16] -66.6% | [17] -85.3% | [18] -90.4%
inactive: [6] 89.8% | [10] 21.6% | [12] 105%

O=C1CCC(NC(=S)Nc2ccccc2)N1 (stereo unspecified)
inactive: [1] 93.8% | [2] 101% | [3] 107% | [4] 111% | [5] 107% | [6] 117% | [7] 102% | [8] 106% | [9] 105% | [10] 96.9% | [11] 103% | [12] 114% | [13] 109% | [14] 107% | [15] 97.3% | [16] 97.6% | [17] 98.7% | [18] 98%

Cc1ccc(C(=O)Nc2ccccc2C(=O)N/N=C(\c2ccccc2)c2ccccn2)cc1
active: [5] 9.94% | [6] 8.33%
inactive: [1] 16.8% | [2] 16% | [3] 19.5% | [4] 43.3% | [7] 24% | [8] 22.5% | [9] 68.3% | [10] 13.3% | [11] 13.4% | [12] 13.5% | [13] 28% | [14] 37.3% | [15] 11.9% | [16] 17.9% | [17] 29.7% | [18] 26%

C=C1C(=O)O[C@H]2[C@H]1CC/C(COC(=O)NCCc1c[nH]c3ccc(Cl)cc13)=C\CC[C@@]1(C)O[C@@H]21
inactive: [6] 96.4% | [9] 22.8% | [10] 33.9% | [17] 55.1% | [18] 11.3%
active: [1] -4.62% | [2] -31.9% | [3] -43.6% | [4] -11.3% | [5] -80.8% | [7] -83.9% | [8] -96.4% | [11] -40% | [12] -52.9% | [13] -91.5% | [14] -87.4% | [15] 8.5% | [16] -88.9%

ClCC1(Cn2cnc3c(Cl)nc(Cl)nc32)COC1
inactive: [1] 86.1% | [2] 87.7% | [3] 105% | [4] 99.5% | [5] 93.3% | [6] 93.8% | [7] 90.8% | [8] 84.4% | [9] 50.9% | [10] 106% | [11] 72% | [12] 108% | [13] 87.6% | [14] 66.3% | [15] 76.1% | [16] 13.7% | [18] 97.5%
active: [17] -6.15%

NC(=O)C1(N2CCCCC2)CCN(CCCC(=O)c2ccc(F)cc2)CC1
active: [8] -14.7% | [9] -2.41% | [13] -48.3%
inactive: [1] 11.4% | [2] 29.5% | [3] 51.1% | [4] 72.7% | [5] 59.8% | [6] 30.8% | [7] 62.6% | [10] 100% | [11] 44% | [12] 56.3% | [14] 19.6% | [15] 20% | [16] 19.3% | [17] 11% | [18] 15.8%

CCCCOc1ccc(/C=N/Nc2cc(C)nc3ccc(Cl)cc23)cc1
inactive: [4] 88.9% | [6] 79.5% | [9] 47.7% | [10] 58.7% | [11] 21.5% | [12] 96.6%
active: [1] -20.8% | [2] -31.6% | [3] -58.5% | [5] 5.29% | [7] -71.6% | [8] -76.7% | [13] -85.2% | [14] -58.3% | [15] -70.8% | [16] -68% | [17] -71.1% | [18] -76.6%

COc1ccc(/C=N/C2=C(C#N)C(c3ccccc3[N+](=O)[O-])c3ccc4ccccc4c3O2)cc1 (stereo unspecified)
inactive: [1] 89.4% | [2] 90.3% | [3] 95.1% | [4] 105% | [5] 91.5% | [6] 101% | [7] 54.6% | [8] 77.4% | [9] 95.3% | [10] 95.8% | [11] 79.4% | [12] 92.8% | [13] 98.5% | [14] 97.8% | [15] 56.4% | [16] 83.3% | [17] 106% | [18] 95.9%

COc1ccc(C2=NN(C(C)=O)C(c3cn(Cc4ccc(Cl)cc4)c4ccccc34)C2)cc1 (stereo unspecified)
inactive: [1] 66.2% | [2] 50% | [3] 78.3% | [4] 79.6% | [5] 70.1% | [6] 90.1% | [7] 77.5% | [8] 78.1% | [9] 75.9% | [10] 75% | [11] 51.8% | [12] 97.1% | [13] 96.5% | [14] 98.2% | [15] 84.5% | [16] 86.3% | [17] 95.5% | [18] 86.4%

CN1CCN(CCCNc2nccc(-c3c(-c4ccc(F)c(O)c4)nc4sccn34)n2)S1(=O)=O
inactive: [1] 58.1% | [2] 87.4% | [3] 96.1% | [4] 131% | [5] 133% | [6] 91.8% | [7] 98.5% | [8] 116% | [9] 97.2% | [10] 99.5% | [11] 90.1% | [12] 128% | [13] 40.8% | [14] 112% | [15] 85% | [16] 75.9% | [17] 108% | [18] 94.3%

CN1C(=O)N(C)[C@H]2NC(NN)=N[C@H]21
inactive: [1] 100% | [2] 118% | [3] 103% | [4] 98.8% | [5] 103% | [6] 121% | [7] 98.9% | [8] 109% | [9] 95.2% | [10] 105% | [11] 91.7% | [12] 101% | [13] 101% | [14] 103% | [15] 97.8% | [16] 96.9% | [17] 102% | [18] 105%

CS(=O)(=O)c1ccc(-c2cc3c(oc2=O)-c2ccccc2OC3O)cc1 (stereo unspecified)
inactive: [1] 103% | [2] 90.6% | [3] 95.9% | [4] 98.2% | [5] 94% | [6] 92.8% | [7] 102% | [8] 88.2% | [9] 88.5% | [10] 105% | [11] 90.4% | [12] 107% | [13] 111% | [14] 97.8% | [15] 84.8% | [16] 95.9% | [17] 97.5% | [18] 95.1%

c1cnc2nc3c(cc2c1)oc1ccccc13
inactive: [1] 80.7% | [2] 94.1% | [3] 100% | [4] 105% | [5] 103% | [6] 121% | [7] 97.2% | [8] 115% | [9] 102% | [10] 100% | [11] 100% | [12] 98.8% | [13] 103% | [14] 99.4% | [15] 86.6% | [16] 101% | [17] 100% | [18] 98.2%

[2H]C1([2H])NC([2H])([2H])C([2H])([2H])N(c2ccc(Nc3ncc4cc(C(=O)N(C)C)n(C5CCCC5)c4n3)nc2)C1([2H])[2H]
inactive: [1] 39.8% | [2] 34.8% | [3] 85.2% | [4] 39.8% | [5] 92.7% | [6] 58.3% | [7] 73.4% | [8] 107% | [9] 71.2% | [10] 104% | [11] 68% | [12] 92.9% | [13] 68.7% | [14] 42.2% | [15] 45% | [16] 55.3% | [17] 89.9% | [18] 54.5%

COc1ccc(C(O)c2cc3c(N)c(C(=O)Nc4cccc(Br)c4C)sc3nc2C)cc1 (stereo unspecified)
active: [1] 1.86% | [2] 7.3% | [8] -14.4% | [13] 8.91%
inactive: [3] 17.4% | [4] 39.6% | [5] 47.4% | [6] 30.8% | [7] 24.8% | [9] 21.8% | [10] 14.1% | [11] 51.8% | [12] 42.3% | [14] 25.9% | [15] 22.1% | [16] 13.2% | [17] 16.2% | [18] 11.1%

Clc1ccc2c(c1)c(-c1ccccc1)nc1nncn12
inactive: [1] 83.8% | [2] 103% | [3] 106% | [4] 115% | [5] 121% | [6] 107% | [7] 109% | [8] 110% | [9] 106% | [10] 101% | [11] 98.2% | [12] 99.8% | [13] 113% | [14] 116% | [15] 99% | [16] 106% | [17] 113% | [18] 103%
